# Experimental data: PubChem BioAssay (Tox21)
# “And” between values parts separate entries of the source, which are not always exact repeats. Identical values can stand only once. Inconclusive results are not listed. A call without a number means that no potency is given here. A structure can be active in one record and inactive in another. The source made the active and inactive calls. Calls follow the shape of the dose curve; as a rule, active = well fitted curve in the direction sought with a large enough effect in the repeat runs; inconclusive = weak or mixed curves; inactive = no such curve, though single readings can be large; an effect the other way counts as inactive or inconclusive.
# What was measured:
# [1] = A CellTox Green Cytotoxicity Assay to monitor cytotoxicity in HEK293 cells - 40 hour (AID 1224871); settings: CellTox Green fluorescence; series mostly up to 76.8 µM; also: nearly all actives have a fitted effect of over 45% in size
# In short: (§1)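 Fluorescence intensity, read at 0, 8, 16, 24, 32 and 40 h of compound treatment, reflected dye binding to DNA of dead HEK293 cells; compounds (23 nL, DMSO) were added 5 h after plating cells with reagent.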
# [2] = qHTS RealTime-Glo MT Cell Viability Assay in HEK293 cells - 16 hour (AID 1224872); settings: RealTime-Glo luminescence; series mostly up to 76.8 µM; also: nearly all actives have a fitted effect of over 50% in size
# In short: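 Cells + reagent dispensed (600 cells/well, HEK293) → 5 h at 37 C/5% CO2 → 23 nL compound in DMSO pinned → 40 h at 37 C → luminescence read at 0, 8, 16, 24, 32, 40 h.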
# [3] = qHTS RealTime-Glo MT Cell Viability Assay in HepG2 cells - 8 hour (AID 1224873); settings: RealTime-Glo luminescence; series mostly up to 76.8 µM; also: nearly all actives have a fitted effect of over 55% in size
# In short: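 HepG2 cells mixed with RealTime-Glo MT reagents (NanoLuc plus cell-permeant prosubstrate) were seeded at 600 cells/well, incubated 5 h at 37 C/5% CO2, then pinned with compounds in DMSO; nonlytic luminescence tracked viability during 40 h treatment.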
# [4] = qHTS RealTime-Glo MT Cell Viability Assay in HEK293 cells - 40 hour (AID 1224874); settings: RealTime-Glo luminescence; max response: stronger effect = lower value; also: nearly all actives have a fitted effect of over 50% in size
# In short: (§2)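 Viable HEK293 cells reduce a cell-permeant prosubstrate; the product diffuses out and is consumed by NanoLuc in the medium to give light. Compounds went in after a 5 h incubation and plates were read over the treatment course.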
# [5] = A CellTox Green Cytotoxicity Assay to monitor cytotoxicity in HEK293 cells - 24 hour (AID 1224875); settings: CellTox Green fluorescence; series mostly up to 76.8 µM; also: nearly all actives have a fitted effect of over 45% in size
# In short: as §1
# [6] = A CellTox Green Cytotoxicity Assay to monitor cytotoxicity in HepG2 cells - 16 hour (AID 1224876); settings: CellTox Green fluorescence; series mostly up to 76.8 µM; also: nearly all actives have a fitted effect of over 45% in size
# In short: (§3)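 Using 1536-well format, dye-containing HepG2 suspension was seeded, allowed 5 h at 37 C/5% CO2, dosed by pintool with compounds, positive and negative controls, and imaged for fluorescence across 40 h.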
# [7] = qHTS RealTime-Glo MT Cell Viability Assay in HepG2 cells - 32 hour (AID 1224877); settings: RealTime-Glo luminescence; series mostly up to 76.8 µM; also: nearly all actives have a fitted effect of over 55% in size
# In short: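 Real-time, nonlytic viability: 600 HepG2 cells/well mixed with NanoLuc enzyme plus prosubstrate; 5 h settle, compound (DMSO) added by pintool; luminescence monitored over 40 h at 37 C.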
# [8] = A CellTox Green Cytotoxicity Assay to monitor cytotoxicity in HepG2 cells - 40 hour (AID 1224879); settings: CellTox Green fluorescence; series mostly up to 76.8 µM; also: nearly all actives have a fitted effect of over 40% in size
# In short: as §3
# [9] = qHTS RealTime-Glo MT Cell Viability Assay in HEK293 cells - 0 hour (AID 1224880); settings: RealTime-Glo luminescence; series mostly up to 76.8 µM; also: nearly all actives have a fitted effect of over 45% in size
# In short: as §2
# [10] = A CellTox Green Cytotoxicity Assay to monitor cytotoxicity in HepG2 cells - 24 hour (AID 1224878); settings: CellTox Green fluorescence; series mostly up to 76.8 µM; also: nearly all actives have a fitted effect of over 45% in size
# In short: as §3
# Potency is read from the fitted curve at half-maximal effect.
Compound,Potency [1],Potency [2],Potency [3],max response [4],Potency [5],Potency [6],Potency [7],Potency [8],Potency [9],Potency [4],Potency [10]
CCOP(=S)(OCC)Oc1cc(C)nc(N(CC)CC)n1,inactive,inactive,inactive,2.8% (inactive),inactive,inactive,inactive,inactive,inactive,–,–
N#Cc1sc2c(=O)c3ccccc3c(=O)c=2sc1C#N,15.5 µM (active),11 µM (active),9.77 µM (active),–,21.9 µM (active),17.4 µM (active),11 µM (active),13.8 µM (active),7.76 µM (active),17.4 µM (active),12.3 µM (active)
COc1ccc2[nH]cc(CCN(C(C)C)C(C)C)c2c1,inactive,inactive,inactive,-12% (inactive),inactive,inactive,inactive,–,inactive,–,inactive
O=P(Cl)(Cl)Cl,inactive,inactive,inactive,0.904% (inactive),inactive,inactive,inactive,inactive,inactive,–,inactive
CC(O)C(=O)[O][Hg][c]1ccccc1 (centres undefined),0.977 µM (active),1.1 µM (active),2.19 µM (active),–,21.9 µM (active),2.75 µM (active),2.75 µM (active),1.95 µM (active),inactive,0.977 µM (active),2.45 µM (active)
N#Cc1c2ccccc2cc2ccccc12,inactive,inactive,inactive,-9.07% (inactive),inactive,inactive,inactive,–,inactive,–,inactive
O=[N+]([O-])[O-].[Tl+],inactive,inactive,inactive,–,inactive,inactive,inactive,inactive,–,–,inactive
O=C(O)CCCCCCNC1c2ccccc2CCc2ccccc21,inactive,inactive,inactive,11.4% (inactive),inactive,inactive,inactive,inactive,inactive,–,–
S=C=NCCc1ccccc1,43.7 µM (active),43.7 µM (active),inactive,–,43.7 µM (active),–,–,–,inactive,49.1 µM (active),–
C[N+]1(C)[C@@H]2CC[C@H]1CC(OC(=O)C(CO)c1ccccc1)C2 (some centres undefined),inactive,inactive,inactive,8.28% (inactive),inactive,inactive,–,inactive,inactive,–,inactive
[O]=[Cr](=[O])([OH])[O][Cr](=[O])(=[O])[OH],inactive,7.83 µM (active) and 21.8 µM (active),inactive,–,inactive,inactive,–,9.86 µM (active) and 12.3 µM (active),inactive,3.5 µM (active) and 2.18 µM (active),inactive
C#CC1(O)CCCCC1,inactive,inactive,inactive,19.4% (inactive),inactive,–,inactive,–,inactive,–,–
O=S(=O)(O)F,inactive,inactive,inactive,6.96% (inactive),inactive,inactive,inactive,inactive,inactive,–,–
CN(C)CCc1c[nH]c2ccccc12,inactive,inactive,inactive,-4.01% (inactive),inactive,inactive,inactive,inactive,inactive,–,–
CCCCn1cc[n+](C)c1 (tested in a mixture with another compound),inactive,inactive,inactive,0.0469% (inactive),inactive,inactive,inactive,inactive,inactive,–,–
O=C(Nc1ccc(F)cc1F)c1cccnc1Oc1cccc(C(F)(F)F)c1,53.8 µM (active),inactive,inactive,0.876% (inactive),inactive,inactive,inactive,inactive,inactive,–,–
CNC(C)(C)Cc1ccccc1,inactive,inactive,inactive,6.36% (inactive),inactive,inactive,inactive,inactive,inactive,–,–
Clc1ccc(C(c2ccc(Cl)cc2)C(Cl)Cl)cc1,55.8 µM (active) and 49 µM (active),44.4 µM (active) and 43.6 µM (active),inactive,–,–,inactive,inactive,inactive,inactive,49.8 µM (active) and 43.6 µM (active),inactive
CCN(CC)C(=S)S,17.5 µM (active) and 4.34 µM (active) and 9.77 µM (active),inactive,inactive,–,–,inactive,inactive and 21.9 µM (active),17.5 µM (active) and 6.13 µM (active) and 19.5 µM (active),–,24.8 µM (active) and 4.34 µM (active) and 11 µM (active),inactive and 7.72 µM (active) and 21.9 µM (active)
CCCCCCCCCCCCCCn1cc[n+](C)c1,39 µM (active) and 38.5 µM (active) and inactive,55 µM (active) and 24.3 µM (active),49.1 µM (active) and inactive,–,–,34.7 µM (active) and 43.2 µM (active) and inactive,21.9 µM (active) and 38.5 µM (active) and inactive,19.5 µM (active) and 21.6 µM (active) and inactive,inactive,2.76 µM (active) and 1.93 µM (active),24.6 µM (active) and 38.5 µM (active) and inactive
CC[N+]1(CC)CCC(OC(=O)C(O)(c2ccccc2)c2ccccc2)C1 (centres undefined),inactive,inactive,inactive,2.71% (inactive),inactive,inactive,inactive,inactive,inactive,–,–
COc1ccc2c(c1OC)C(=O)O[C@@H]2[C@H]1c2cc3c(cc2CCN1C)OCO3,inactive,inactive,inactive,–,inactive,inactive,inactive,inactive,inactive,–,inactive
